From PubChem
Mito fusion yeast: mitochondrial division inhibition or fusion activation; S. cerevisiae fusion-defective mutant growth rescue, CellTiterGlo 48 h; Potency, µM (doses to about 46.1 µM), usual class: activators; hit rate 0.23% among 320,000; AID 485298; note: nearly all actives have a fitted effect of over 45% in size
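S. cerevisiae fusion-defective temperature-sensitive mutants (e.g. fzo1-1, mgm1-5) grown 48 h at 37C in YPEG (ethanol/glycerol non-fermentable) medium with 23 nl compound per well; growth rescue read as CellTiterGlo luminescence.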
LDHA block: LDHA (human) enzyme inhibition. P00338. purified LDHA, NADH/diaphorase-resazurin fluorescence; stronger effect = lower value. activity change, % (values are at about 110 or 230 µM). hit rate 0.15% among 480,000; in the data active = activity change below about -30%; inconclusive = mostly about -25% to -30%
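LDH5 2 nM; NADH 0.06 mM, pyruvate 0.2 mM; 200 mM Tris pH 7.4, EDTA, Tween-20; 5 min RT. Detection: diaphorase 0.133 mg/mL + resazurin 37 µM, fluorescence ex540/em590 at 0 and 20 min; normalized to enzyme-free and DMSO wells.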
ClpP mod: qHTS Assay for Activators of ClpP | Potency, µM (top dose mostly 57.5 µM) | hit rate 1.9% among 340,000 | ATP-dependent Clp protease proteolytic subunit (Bacillus subtilis (strain 168)), P80244 | AID 651965, 2013 | purified B. subtilis ClpP, FRET peptide cleavage, 20 min; active = well fitted falling curve with a large enough effect; inconclusive = small, poorly fitted or top-dose-only effect; inactive = no such curve, though single readings can be large or run the other way; note: the source files actives as falling curves though it sought activators and does not explain the sign; nearly all actives have a fitted effect of over 65% in size
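Buffer: 100 mM Tris/HCl pH8, 100 mM KCl, 0.05% low protease BSA, 2.5% glycerol, 0.01% Tween-20. ClpP 10 microg/mL final; 20 min RT; delta FRET normalized to ADEP and DMSO controls.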
S-ASM inh: blocks human secretory acid sphingomyelinase | placental ASM, HMU-PC fluorogenic substrate, 60 min | P17405 | hit rate 0.006% among 340,000 | Potency, µM (titrated, usually from 57.5 µM), usual class: inhibitors
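Fluorogenic HMU-PC substrate (9 uM final) is turned over by placental ASM in 60 min at 37 C after a 10 min compound preincubation. Reaction ended by alkaline stop (pH 10), with fluorescence read at 386/447 nm.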
RGS4 inhibitor: inhibitors of human regulator of G protein signaling 4; P49798; Transcreener GDP fluorescence polarization, RGS4-accelerated GTP hydrolysis; Potency, µM (top dose mostly 114 µM), most hits filed as inhibitors; hit rate 0.039% among 390,000; note: nearly all actives have a fitted effect of over 75% in size
Target sequence (P49798 whole entry, looked up): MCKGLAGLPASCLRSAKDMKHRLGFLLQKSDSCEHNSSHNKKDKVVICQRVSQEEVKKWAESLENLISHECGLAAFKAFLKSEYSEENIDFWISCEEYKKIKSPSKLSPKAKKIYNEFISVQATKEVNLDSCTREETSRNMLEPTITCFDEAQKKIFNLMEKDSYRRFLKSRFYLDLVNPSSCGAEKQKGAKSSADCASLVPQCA
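MLSMR compounds (23 nl, pin-transferred) preincubated 10 min at room temperature with a 500nM (2x) first reagent, then RGS4 at 900nM (2x) plus Transcreener GDP mix added; fluorescence polarization (620/688 nm) read before and after 90 min at 30 °C.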
mIDH1 inhibitor: human IDH1 R132H inhibition; O75874; IDH1-R132H enzyme, NADPH consumption, diaphorase/resazurin fluorescence; Potency, µM (highest dose often 76.6 µM), usual class: inhibitors; hit rate 0.093% among 390,000; AID 602179; note: nearly all actives have a fitted effect of over 65% in size
Target sequence (O75874 whole entry R132H, stated change not applied): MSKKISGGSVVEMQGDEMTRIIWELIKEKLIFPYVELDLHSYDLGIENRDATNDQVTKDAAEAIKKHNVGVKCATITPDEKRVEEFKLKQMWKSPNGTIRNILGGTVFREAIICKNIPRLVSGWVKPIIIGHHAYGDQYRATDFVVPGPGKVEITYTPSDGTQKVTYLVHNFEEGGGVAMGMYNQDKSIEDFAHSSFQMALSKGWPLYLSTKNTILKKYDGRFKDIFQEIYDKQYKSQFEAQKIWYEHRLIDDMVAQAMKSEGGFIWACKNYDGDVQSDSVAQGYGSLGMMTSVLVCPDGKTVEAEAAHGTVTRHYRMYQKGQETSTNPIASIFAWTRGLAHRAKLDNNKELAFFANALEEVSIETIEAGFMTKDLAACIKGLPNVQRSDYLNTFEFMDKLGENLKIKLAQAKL
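IDH1-R132H (0.5 ug/mL) preincubated 30 min with compound, then NADPH (0.016 mM) and alpha-KG (2 mM) added; 80 min at RT, pH 7.5. Remaining NADPH coupled via diaphorase/resazurin to fluorescence (540/590 nm); concentration-response curves normalized to no-enzyme control.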
IDH1 autofl: interferes with resorufin fluorescence in IDH1 counter-screen; shares compounds with mIDH1 inhibitor; Resorufin detection reagent fluorescence interference, cell-free; inhibition of signal, % at 51.2 µM; 750 tested, under 10 active; AID 623980
WT IDH1 inh: wild-type IDH1 (human) inhibition counterscreen; hit rate 9% among 750; Potency, µM (doses to about 115 µM), hits mostly inhibitors; shares compounds with mIDH1 inhibitor; WT IDH1 enzyme, NADPH diaphorase/resazurin fluorescence; AID 623995; note: nearly all actives have a fitted effect of over 55% in size
Target sequence (O75874 whole entry, looked up): as the sequence (O75874 whole entry R132H, stated change not applied) above, with H132R counted along it
IDH1 R132H conf: inhibits human mutant IDH1 enzyme in cherrypick confirmation; hit rate 83% among 750; shares compounds with mIDH1 inhibitor; AID 624002; Potency, µM (doses to about 76.6 µM), hits mostly inhibitors; IDH1 R132H enzyme, NADPH diaphorase/resazurin fluorescence; note: nearly all actives have a fitted effect of over 50% in size
Each line names hits and unclear results; the compound was inactive in the other large screens (follow-up assays come after a bar, where shown). This excerpt belongs to a sample that is enriched for hits. Unless noted, calls come from the whole dose curve; as a rule, active = well fitted curve in the direction sought with a large enough effect; inconclusive = small, poorly fitted or top-dose-only effect, or another doubt; inactive = no such curve, though single readings can be large; an effect the other way counts as inactive or inconclusive.

COc1ccc2c(c1)c1ccc3c(c1n2C)C(=O)C=CC3=O	mIDH1 inhibitor 35µM | IDH1 autofl inactive | WT IDH1 inh inactive | IDH1 R132H conf 22µM
COc1cccc(C2=C(C(C)=O)Sc3nncn3N2C(C)=O)c1	mIDH1 inhibitor inconclusive (no result: Mito fusion yeast, S-ASM inh)
Cc1cc(C)cc(OCCSc2nc(-c3ccc(C(C)(C)C)cc3)nc3cc(=O)[nH]n23)c1	mIDH1 inhibitor inconclusive (no result: Mito fusion yeast, S-ASM inh) | IDH1 autofl inactive | WT IDH1 inh inconclusive | IDH1 R132H conf 25µM
CC(C)c1ccccc1-n1c(SCc2cc(=O)oc3ccc4ccccc4c23)nnc1-c1cccnc1	Mito fusion yeast inconclusive, ClpP mod inconclusive, mIDH1 inhibitor inconclusive | IDH1 autofl inactive | WT IDH1 inh inactive | IDH1 R132H conf 11µM
CC(C)(C)NC(=O)c1ccc2c(c1)CCCN2C(=O)c1ccc(Cl)cc1	none (no result: Mito fusion yeast, ClpP mod, S-ASM inh, RGS4 inhibitor, mIDH1 inhibitor)
O=c1cc(-c2ccc(F)cc2)oc2ccccc12	none (no result: Mito fusion yeast)
COc1ccc(-c2cc3nc(C4CCN(C(=O)OC(C)(C)C)CC4)c(C(=O)O)cn3n2)cc1	ClpP mod inconclusive, mIDH1 inhibitor 21µM | IDH1 autofl inactive | WT IDH1 inh 79µM | IDH1 R132H conf 16µM
COc1ccc(-n2c(-c3ccc(Cl)cc3Cl)n[nH]c2=S)c(OC)c1	mIDH1 inhibitor 46µM (no result: ClpP mod) | IDH1 autofl inactive | WT IDH1 inh inactive | IDH1 R132H conf inactive
Cc1ccc(/C=C/C(=O)c2ccc([N+](=O)[O-])o2)cc1	mIDH1 inhibitor 35µM | IDH1 autofl inactive | WT IDH1 inh inconclusive | IDH1 R132H conf 8.9µM
Cc1ccc2c(=O)c(S(=O)(=O)c3ccccc3)cn(CC(=O)Nc3ccc4c(c3)OCCO4)c2n1	none (no result: Mito fusion yeast, ClpP mod, S-ASM inh, RGS4 inhibitor, mIDH1 inhibitor)
COc1ccc2c(C(=O)c3ccc(C)cc3)n(Cc3ccc(C(N)=O)cc3)[n+]([O-])c2c1	mIDH1 inhibitor inconclusive | IDH1 autofl inactive | WT IDH1 inh inactive | IDH1 R132H conf 16µM
CCn1nc(C(=O)Nc2nc(-c3ccccc3)cs2)c2ccccc2c1=O	none (no result: Mito fusion yeast, ClpP mod, S-ASM inh, RGS4 inhibitor, mIDH1 inhibitor)
Oc1oc(-c2ccccc2)nc1C=Nc1ccccc1	none
Cc1cc(N)cc(-c2nc3cc(C(C)C)ccc3o2)c1O	none (no result: Mito fusion yeast, ClpP mod, S-ASM inh, RGS4 inhibitor, mIDH1 inhibitor)
CC(=O)C1=C(C)OC(=O)C1(NC(=O)c1ccccc1)C(F)(F)F (stereo not drawn)	none (no result: Mito fusion yeast, ClpP mod, S-ASM inh, RGS4 inhibitor, mIDH1 inhibitor)
O=C(/C=C/c1ccc2ccccc2n1)NCc1ccccc1	none (no result: Mito fusion yeast, ClpP mod, S-ASM inh, RGS4 inhibitor, mIDH1 inhibitor)
Cc1ccsc1C(=O)N1CCc2ccccc2C1	none
O=C(O)c1ccc(NCc2ccc(Cl)cc2)cc1	none (no result: Mito fusion yeast, ClpP mod, S-ASM inh, RGS4 inhibitor, mIDH1 inhibitor)
O=C(CC1CCCC1)Nc1nc(-c2ccc3c(c2)CCO3)cs1	none (no result: Mito fusion yeast, ClpP mod, S-ASM inh, RGS4 inhibitor, mIDH1 inhibitor)
Cc1ccc2c(c1)c1ccc3c(c1n2C)C(=O)C=CC3=O	mIDH1 inhibitor 41µM | IDH1 autofl inactive | WT IDH1 inh inactive | IDH1 R132H conf 22µM
Cc1cc(C(=O)Nc2cccc(I)c2)c(C)o1	none (no result: Mito fusion yeast, ClpP mod, S-ASM inh, RGS4 inhibitor, mIDH1 inhibitor)
CN(C)CC(NS(=O)(=O)c1cccc(Cl)c1)c1ccccc1 (stereo not drawn)	none (no result: Mito fusion yeast, ClpP mod, S-ASM inh, RGS4 inhibitor, mIDH1 inhibitor)
COc1ccc(N=C2S/C(=C\c3ccc(OC(C)C(=O)O)c(OC)c3)C(=O)N2CCc2c[nH]c3ccccc23)cc1 (stereo not drawn)	RGS4 inhibitor inconclusive, mIDH1 inhibitor inconclusive (no result: ClpP mod) | IDH1 autofl inactive | WT IDH1 inh inconclusive | IDH1 R132H conf 28µM
O=C(O)c1cc(-c2ccc(-c3c(-c4ccc5c(c4)OCO5)noc3-c3ccsc3)cc2)nc2ccccc12	mIDH1 inhibitor 45µM | IDH1 autofl inactive | WT IDH1 inh inconclusive | IDH1 R132H conf 20µM
CC(C)(C)C(=O)N1CCC(C(=O)Nc2ccc(S(=O)(=O)N3CCCC3)cc2)CC1	none (no result: Mito fusion yeast, ClpP mod, S-ASM inh, RGS4 inhibitor, mIDH1 inhibitor)
CCc1cccc(CC)c1-n1c(SCC(=O)N2CCc3ccccc3C2)nnc1-c1cccnc1	mIDH1 inhibitor 52µM | IDH1 autofl inactive | WT IDH1 inh inactive | IDH1 R132H conf 14µM
COc1ccc(NC(C)=O)cc1NC(=O)c1nn(C)c(=O)c2ccccc12	none (no result: Mito fusion yeast, ClpP mod, S-ASM inh, RGS4 inhibitor, mIDH1 inhibitor)
CCNC(=O)NC(=O)C(C)OC(=O)c1nc(-c2ccccc2)oc1C (stereo not drawn)	none (no result: Mito fusion yeast, ClpP mod, S-ASM inh, RGS4 inhibitor, mIDH1 inhibitor)
Cc1cccc(N(C(=O)CCC(=O)Nc2cc(C)on2)C(C(=O)NC2CCCC2)c2ccccc2)c1 (stereo not drawn)	mIDH1 inhibitor 45µM | IDH1 autofl inactive | WT IDH1 inh inactive | IDH1 R132H conf 20µM
CC(=O)C1=C(c2ccc(Cl)c(Cl)c2)N(C(C)=O)n2cnnc2S1	mIDH1 inhibitor 45µM (no result: Mito fusion yeast, S-ASM inh) | IDH1 autofl inactive | WT IDH1 inh inactive | IDH1 R132H conf 20µM
COc1cc(OC)c(NC(=O)c2ccc3c(SCC(=O)O)c4c(nc3c2)CCCC4)cc1Cl	mIDH1 inhibitor inconclusive | IDH1 autofl inactive | WT IDH1 inh inactive | IDH1 R132H conf 28µM
